# Reference: the supplement of paper PMC3334620
# In all, about 33,000 sequences were measured (“E-score (-0.5 to 0.5)”: median about -0.0059, highest 2% from about 0.26 on). The full list was thinned out, with the highest values kept by preference.
# Molecular target: T1, Cin5 (UniProt P40917)
# T1 sequence: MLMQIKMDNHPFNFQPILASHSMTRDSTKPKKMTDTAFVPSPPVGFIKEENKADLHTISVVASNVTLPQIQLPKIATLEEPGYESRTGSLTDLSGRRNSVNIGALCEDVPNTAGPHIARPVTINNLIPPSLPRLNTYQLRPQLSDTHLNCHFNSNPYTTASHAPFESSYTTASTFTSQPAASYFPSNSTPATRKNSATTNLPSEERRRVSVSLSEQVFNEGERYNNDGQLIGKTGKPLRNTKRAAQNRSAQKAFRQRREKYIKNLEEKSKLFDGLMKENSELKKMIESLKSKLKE
# Test: PBM E-score (8-mer binding enrichment) (E-score (-0.5 to 0.5)); higher = stronger / more preferred TF binding
# Conditions: protein concentration: 100 nM; construct: GST-full length
# Outline: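 Detection of bound protein used fluorescent anti-GST, with scans normalised by masliner. The proteins were GST-tagged yeast transcription factors applied at about 100-200 nM to universal all-10-mer Agilent arrays made double-stranded by primer extension. Each ungapped eight-base word, pooled with its reverse complement, was scored with an E-score from the Universal PBM Analysis Suite.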
row,Sequence,PBM E-score
1,GTAAGCTA,0.36
2,CAATCTTA,0.0906
3,CCTTAACG,-0.0146
4,GTTGATTA,0.268
5,GAATTCTC,0.0994
6,GCGCGCGA,0.104
7,CAATATCA,0.108
8,CTTTGTTC,0.0999
9,GGATCAAA,0.0839
10,AAGTAACA,0.316
11,CATAATCG,0.324
12,AACGCGCT,-0.0706
13,AAGGATCG,0.00025
14,CTTAGGTA,0.337
15,ATTAAATA,0.274
16,ATTATTAG,0.0574
17,GAATCCAA,0.0873
18,ATTATTAA,0.316
19,CTATCAAA,0.199
20,ACGATTAA,0.0274
21,GACAGTCA,-0.165
22,CTACTCAG,-0.0922
23,AGCAAGCT,-0.156
24,CTAAATCA,0.00062
25,GACATAGC,0.0934

row,Sequence,PBM E-score
1,AGAAACCA,0.123
2,TAATACTA,0.372
3,GCACCGAC,-0.0796
4,GTTAGGTA,0.242
5,AACCGTGA,-0.0786
6,AACCCTGC,-0.0766
7,AACTCAAT,0.165
8,CATAAGCA,0.336
9,AGATTACA,0.286
10,ATCTCGCC,0.0516
11,AATATTAG,0.215
12,CCATAAAA,0.0525
13,GGTAGCAC,-0.152
14,TAGATCGA,0.0888
15,CGGCATGA,0.123
16,AGACAATA,0.279
17,CTATATAC,0.313
18,AAGGGGAG,-0.252
19,AGGGATTA,0.0341
20,ATTAGTCG,0.193
21,GTAGACCA,-0.101
22,GCGCATAA,0.187
23,ATTTATAC,0.253
24,CAAATGGA,-0.0888
25,CATGATTA,0.321

row,Sequence,PBM E-score
1,AACAAATT,0.274
2,AAGGTTAA,0.0178
3,GCGTAACC,0.0286
4,CTACGTAA,0.24
5,ACGGAAAA,0.161
6,GTAATCTA,0.354
7,AATTTAGG,0.168
8,TGACTTAA,0.268
9,ATGTGCGA,-0.106
10,GCGCTGAA,-0.2
11,CTACAAAA,0.111
12,GTGTATTA,0.273
13,GTAATCAC,0.321
14,ATCGACTG,0.101
15,ACATAAAA,0.22
16,AAGTACTG,-0.0282
17,TACGATGA,0.12
18,TCGAGTCA,-0.0465
19,CCGCATGA,-0.136
20,TTAAGCAA,0.0545
21,GAATCAAA,0.142
22,GGTGATTA,0.213
23,ATACGAAA,0.265
24,AAATTACG,0.171
25,GAATAAAA,0.0288

row,Sequence,PBM E-score
1,ATCAATTA,0.317
2,AAACAGCA,0.0422
3,AAGATTCT,-0.106
4,CATAAGCC,0.245
5,CTGATGAA,0.0259
6,GATTAAGA,0.104
7,GTATGAGA,0.144
8,CAATCCCA,-0.0745
9,CTTATCTC,0.0536
10,ATAAGCAG,0.33
11,CACTGTAC,-0.0867
12,AATTAGTC,0.26
13,ATAGATTG,0.224
14,CTCGCAAA,-0.0438
15,GATGCTTA,0.0868
16,ATATTCCG,0.179
17,CTTAAGAA,0.0235
18,ACGTATTG,0.0396
19,AATTAGAG,0.146
20,ATTCGTAA,0.304
21,AATTAGAT,0.294
22,AGATTACC,0.14
23,ACGGCAAG,-0.0312
24,AGGAATCA,0.172
25,GATCGTTA,0.0193

row,Sequence,PBM E-score
1,GGAATTGA,0.199
2,AGGCAGTG,0.141
3,CGGCACCG,0.00123
4,GGATGGCA,0.27
5,AACAGCCG,-0.0368
6,ACAATCGT,-0.0859
7,ATTAATGA,0.29
8,CGGGGAAG,-0.0981
9,CTTACCTC,-0.0461
10,ATTATCAG,0.119
11,ATATTTTC,0.31
12,ATCCCGCG,0.258
13,GGTATCAC,0.0115
14,ATACAACC,0.0923
15,ATGGACGC,-0.0507
16,CGTTTCTA,-0.00786
17,ATAAATCA,0.185
18,CTTATTCC,0.117
19,ATGATATA,0.166
20,CCATGTAG,-0.00831
21,AGCAGCCC,-0.142
22,TGTATAAA,0.114
23,ACTTCATC,-0.0118
24,CAGGAAGA,-0.0593
25,AGCCATCA,0.131

row,Sequence,PBM E-score
1,GATATTAA,0.282
2,CTCAGCAA,0.0669
3,AGTAATAT,0.306
4,CTTATGTA,0.361
5,CACTCGGG,-0.117
6,ACAACCAC,0.0998
7,GAACTCAC,-0.014
8,AATTATCA,0.251
9,CAAGCGCA,0.323
10,AGATCATA,0.186
11,CGCCAGGA,-0.0898
12,ACGTAATG,0.334
13,CCATTACA,0.223
14,GTTACATA,0.266
15,AGGCTGAC,0.0576
16,AGAAGCGC,0.0405
17,ATTTAGTA,0.303
18,AAGAAAAT,0.159
19,ATTGGGTC,0.13
20,GGATATTA,0.143
21,GTACAGCA,-0.134
22,CTCTAAGC,0.0569
23,ATGTCATC,0.142
24,GCGATTCA,0.0512
25,CTATATGC,0.212

row,Sequence,PBM E-score
1,CTGCTTTC,0.058
2,CGTTTCCA,0.0865
3,CACGGTGG,0.0279
4,GGGATTAA,0.23
5,CCCAGAAG,-0.167
6,AATGGGGA,0.0144
7,CCTCAATA,-0.0429
8,AAATCATA,0.198
9,AGATATGA,0.272
10,ACACGTAA,0.3
11,CTTACAAA,0.192
12,TAATCAAA,0.329
13,CGCTTTTC,-0.0646
14,GATCTAAA,0.0626
15,ATATAGAT,0.207
16,TCCTCGAA,0.043
17,TCTAATCA,0.231
18,CAACCGCC,-0.126
19,ATTAATCG,0.228
20,ACTAACAT,0.192
21,ATAGAATG,0.209
22,GGTAATAC,0.168
23,GGTAAGGA,-0.153
24,GCACTGCA,-0.0484
25,GGAAGCGA,0.0828

row,Sequence,PBM E-score
1,CAAAGAAA,0.0585
2,TAATATCA,0.26
3,ATAACATA,0.26
4,ATAACGCC,0.0372
5,AATGTTGA,-0.014
6,CGCTTAGA,-0.0919
7,GGCGTGAA,-0.183
8,CACGGGGG,-0.401
9,GCGACCGA,0.0144
10,AACTAGGT,0.118
11,CGCCAAGC,-0.235
12,CTCGCTGA,-0.0383
13,GCTACATA,0.0756
14,ATCCAACA,0.0603
15,AATCTCAA,0.184
16,ATATAATA,0.303
17,CCCGGAGG,-0.377
18,GTACGTAA,0.397
19,AGTTCTAC,-0.141
20,ATAATCTA,0.242
21,ACTACCAG,-0.086
22,GATAGTAA,0.195
23,AGTTTGAA,0.0821
24,CATCTGCC,-0.0681
25,ATAAGCCA,0.11

row,Sequence,PBM E-score
1,CTTACTTA,0.25
2,AAAATGGG,-0.0874
3,CTCAGGGA,-0.0496
4,GCGGCGCC,0.115
5,GCCGCTCC,-0.305
6,CAACACTC,0.105
7,GACGTAAA,0.103
8,TGCCCTAA,-0.0446
9,ATCACGTA,0.269
10,ATATGAAA,0.259
11,CTAGCCTC,-0.159
12,ATAAGAAC,0.31
13,AACGATAC,0.0238
14,AAGACAAG,-0.0281
15,TACAATCA,0.152
16,ACAAGTAT,0.221
17,CGCGCTGA,0.104
18,ATAAGACA,0.105
19,CTATATAG,0.103
